Sampled rows, rich in hits. Any-hit rate of the full collection: about 3.4%.
TEAD-YAP block – TEAD-YAP interaction inhibition, primary screen, TEAD-YAP interaction inhibitor project, luminescence, HEK-TIYL cells. 640,000 tested, 1.4% active. AID 1259422, 2018. TEAD-Gal4/YAP UAS-luciferase luminescence. inhibition, % at 9.12 µM; in the data active = inhibition above about 32%;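 note: 0% = median of test compound wells and 100% = reference inhibitor wells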
MITF inh – MITF inhibitors, primary screen, biochemical, AlphaScreen, human; Microphthalmia-associated transcription factor (Homo sapiens), O75030; AlphaScreen MITF homodimerization, bead proximity signal; inhibition, % at 2.6 µM; 650,000 tested, 0.91% active; AID 1259374, 2018; in the data active = inhibition above about 50%;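 note: 0% = vehicle wells with protein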
FBW7 act – FBW7 E3 ligase activators, primary screen, biochemical, AlphaScreen, human; AID 1259310, 2017; 650,000 tested, 0.13% active; AlphaScreen FBW7–phospho-cyclin E peptide binding, activator screen; normalized activity (activation), % at 26.1 µM; in the data active = normalized activity above about 1.9%;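 note: purified mutant Fbw7 with reduced substrate affinity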
GPR151 ag – activators of human GPR151, primary screen, cell-based, PathHunter beta-arrestin, luminescence | G-protein coupled receptor 151 (Homo sapiens), Q8TDV0 | activation, % at 11.2 µM | 650,000 tested, 1% active | PathHunter beta-arrestin GPR151 cells; in the data active = activation above about 4.9%;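 note: 0% = median of compound wells and 100% = cells with positive control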
Target sequence (Q8TDV0 whole entry, looked up): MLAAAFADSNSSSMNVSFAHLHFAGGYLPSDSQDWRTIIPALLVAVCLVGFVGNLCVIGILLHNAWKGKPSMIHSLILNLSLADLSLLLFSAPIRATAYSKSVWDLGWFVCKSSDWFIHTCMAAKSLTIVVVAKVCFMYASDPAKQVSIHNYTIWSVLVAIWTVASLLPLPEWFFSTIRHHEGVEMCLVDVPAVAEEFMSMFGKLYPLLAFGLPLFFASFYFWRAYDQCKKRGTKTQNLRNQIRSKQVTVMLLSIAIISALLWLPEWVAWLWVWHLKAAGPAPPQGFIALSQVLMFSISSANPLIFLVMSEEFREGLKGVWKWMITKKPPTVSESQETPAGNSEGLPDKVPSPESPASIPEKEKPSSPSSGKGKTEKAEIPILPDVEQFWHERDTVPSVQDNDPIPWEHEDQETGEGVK
GPR151 confirm – GPR151 activators, triplicate retest, confirmation, cell-based, PathHunter beta-arrestin, luminescence; shares compounds with GPR151 ag; AID 1508609, 2020; GPR151 PathHunter beta-arrestin cells, 90 min; % of EA-reagent control over plate median; activation, % at 11.2 µM; 6,700 tested, under 10 active;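 active = mean percent activation across replicates above the confirmation screen cutoff of 4.91%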
GPR119 counter – GPR119 activators in beta-arrestin cells, counter-screen for GPR151 activator project, cell-based, PathHunter beta-arrestin, luminescence, triplicate; shares compounds with GPR151 ag; 90 min; 0 = compound-well median, 100 = enzyme-acceptor control; activation, % at 11.2 µM; 6,700 tested, 0.3% active;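 active = mean percent activation in the counterscreen above 29.09%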;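 note: counterscreen on off-target GPR119 to flag nonselective hits from the GPR151 activator screen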
* hit, by the source's call; / = no result shown; ! = not confirmed by another sample.

SMILES	TEAD-YAP block	MITF inh	FBW7 act	GPR151 ag	GPR151 confirm	GPR119 counter
COc1ccc(N/C=C(/C#N)c2nc(-c3ccccc3)cs2)cc1	-3	4	0	10.0*	-1	-14
COc1ccc(CCN(C)C2CCCN(Cc3ccoc3)C2)cc1OC (configuration not stated)	11	11	0	0	/	/
CC(C)N1C(=O)CC(Nc2ccc(N3CCOCC3)cc2)C1=O (configuration not stated)	-27	1	0	0	/	/
COc1ccc(C(=O)Nc2cccc(C(=O)N3CCCC3)c2)cc1	-2	10	0	39*	2	7
CC(c1ccccc1)N1C(=O)CC(Nc2ccc(N3CCOCC3)cc2)C1=O (configuration not stated)	1	8	-1	7.2*	0	13
Cc1nc2sccn2c(=O)c1CCN1CCC(=C(c2ccc(F)cc2)c2ccc(F)cc2)CC1	0	28	0	0	/	/
COc1ccc(-c2nnc(NC(=O)COc3ccc(C)cc3)s2)cc1OC	4	-1	0	0	/	/
O=C1CC(=O)Nc2cc(S(=O)(=O)NCC3COc4ccccc4O3)ccc2N1 (configuration not stated)	5	6	0	5.0*	0	3
COc1ccc(CN(C(=O)c2cccs2)C2CCS(=O)(=O)C2)cc1 (configuration not stated)	0	14	0	0	/	/
CC(Sc1nc(-c2ccco2)nc2c1c(=O)n(C)c(=O)n2C)C(=O)O (configuration not stated)	6	10	0	9.6*	0	12
COc1cccc(OC)c1OCCCOc1ccc(F)cc1	-7	-14	0	-1	/	/
CSCC(=O)N1CCC(CO)(Cc2ccccc2C(F)(F)F)CC1	-1	-9	0	1	/	/
O=c1c2cnn(CCO)c2ncn1Cc1c(F)cccc1Cl	-1	-13	0	6.6*	0	5
CCCS(=O)(=O)N1CC(=O)N(c2ccccc2OC)C(C)(C(=O)NC2CCCC2)C1 (configuration not stated)	-2	4	0	6.0*	0	-11
CC(C)N1CCC(=NNc2ccc(S(=O)(=O)N3CCOCC3)cc2[N+](=O)[O-])CC1	9	10	0	3	/	/
O=C(NC1CC1)c1ccnc(N2CCN(c3ccccn3)CC2)c1	-17	-5	0	0	/	/
COc1ccc(Nc2nc(=S)[nH]c3cc(OC)c(OC)cc23)cc1OC	8	3	0	6.6*	0	9
COc1cc(C2C3=C(CC(C)(C)CC3=O)NC3=C2C(=O)CC(C)(C)C3)ccc1OCc1ccccc1	2	3	1	-1	/	/
O=C(Nc1ccccn1)c1ccc2c(c1)C(=O)N(c1cccc([N+](=O)[O-])c1)C2=O	-4	8	0	0	/	/
CCOc1cc(C2C(C(=O)N3CCCCC3)=C(C)NC3=C2C(=O)CCC3)cc(Br)c1OC (configuration not stated)	12	5	0	4.9*	0	6
O=C(CCOc1ccccc1)Nc1ccnn1C1CCN(C(=O)CCc2ccccc2)CC1	-6	1	0	5.7*	0	5
COc1ccc(S(=O)(=O)NCCOC23CC4CC(CC(C4)C2)C3)cc1C	-12	1	0	5.3*	0	4
CC(=O)C1=C(C)N(Cc2ccccc2)C(=O)N[C@@H]1c1cccc(C(F)(F)F)c1	/	-2	0	0	/	/
C[C@H]1NC(=O)[C@@H]2C[C@H](NCc3cccc4cccnc34)CN2C1=O	4	12	0	8.6*	0	11
COc1ccc(-c2csc(/C(C#N)=C/Nc3ccc(F)c([N+](=O)[O-])c3)n2)cc1OC	1	-3	0	5.2*	3	8
SMILES	TEAD-YAP block	MITF inh	FBW7 act	GPR151 ag	GPR151 confirm	GPR119 counter
CN(CCn1ccnc1)c1nc2nonc2nc1NCc1ccccc1	0	6	0	2	/	/
COc1cc(/C=C2\SC(NC(C)=O)=NC2=O)ccc1OCc1ccc([N+](=O)[O-])cc1	-14	-1	0	1	/	/
COc1ccc(NC(=O)c2cc(Br)ccc2Cl)cc1N1CCCC1=O	-14	10	0	1	/	/
CCOc1ccc(/C=C(/C#N)c2nc(-c3ccc(Br)cc3)cs2)c(OCC)c1	5	0	0	0	/	/
C/C(=N\NC(=S)NCc1ccco1)c1cccc([N+](=O)[O-])c1	7	3	0	5.0*	2	10
COc1ccc(-c2[nH]ncc2CNC(C)CCn2cccn2)cc1F (configuration not stated)	-11	10	0	0	/	/
O=S(=O)(N/N=C/c1cccc(Cl)c1)c1ccc(Cl)cc1	-9	15	0	5.2*	-2	-6
Cc1nc2ccccn2c(=O)c1CCN1CCC(C(=O)c2ccc(F)cc2)CC1	-3	7	1	9.9*!	0	-4
CN(C)c1ccc(/C=C/CN2CCC(O)CC2)cc1	-8	32	0	0	/	/
CN1C(=O)/C(=C/c2ccccc2OS(C)(=O)=O)SC1=S	9	16	0	5.7*	0	-11
CCOC(=O)CSc1nnc(CCN2C(=O)c3cccc4cccc(c34)C2=O)n1-c1ccccc1	7	7	0	1	/	/
COc1ccc(C(=O)Nc2ccc3c(c2)C(=O)N(C2CCCCC2)C3=O)cc1	-1	0	0	5.5*	0	28
CC(C)CC(=O)Nc1ccnn1C1CCN(CC2=CC[C@H]3C[C@@H]2C3(C)C)CC1	4	4	0	0	/	/
O=c1c2c3c(sc2[nH]c(=S)n1-c1ccccc1)CCC3	0	11	2	1	/	/
Cc1csc(NC(=O)CSc2nc(-c3ccco3)nc3c2c(=O)n(C)c(=O)n3C)n1	-8	-4	0	6.6*	0	2
CCOc1ccc(CCNS(=O)(=O)c2c(C)n[nH]c2C)cc1OCC	6	5	0	5.6*	0	8

Assay outcomes deposited in PubChem BioAssay by The Scripps Research Institute Molecular Screening Center.
